From PubChem BioAssay (NCI) come the findings set out here.

This is part of a sample that, as a whole, favours compounds with a hit. Of some 83,000 tested, about 20% had one in any assay.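 Single-dose data. Exposure time 48 hours. Values below 10 considered active.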 A number with no mark means an inactive call. The source made the active and inactive calls.

Some test systems named below: SK-MEL-2 melanoma; EKVX NSCLC; SN12C renal; UO-31 renal; TK-10 renal; ACHN renal; CAKI-1 renal; A498 renal; CCRF-CEM leukemia; MOLT-4 leukemia; SR leukemia; RPMI-8226 leukemia; OVCAR-8 ovarian; OVCAR-5 ovarian; OVCAR-4 ovarian; SK-OV-3 ovarian; IGROV1 ovarian; OVCAR-3 ovarian; HS 578T breast; NCI/ADR-RES ovarian.
Assay in all cases: NCI-60 one-dose screen, 48 h (100 = growth as untreated, 0 = no growth, -100 = all killed)
Conditions in all cases: 10 µM

Consider `CN(C)c1ncnc2c1nnn2C1OC(CO)C(O)C1O` (stereo not given), for which the growth was -17.2% (active) with SK-MEL-2 melanoma; 39.9% in the experiment on EKVX NSCLC; 18.7% in the experiment on SN12C renal; 8.73% (active) in the experiment on UO-31 renal; -2.87% (active) in the experiment with TK-10 renal; 5.56% (active) in the experiment on ACHN renal. The growth in the experiment on CAKI-1 renal is 7.19% (active); in the experiment on A498 renal, 22.3%; in the experiment with CCRF-CEM leukemia it was 8.83% (active); with MOLT-4 leukemia it was 8.29% (active); with SR leukemia, 31.3%; in the experiment on RPMI-8226 leukemia it was -4.55% (active). Also, the growth was 8.85% (active) in the experiment on OVCAR-8 ovarian; 26.8% in the experiment with OVCAR-5 ovarian; 23.4% with OVCAR-4 ovarian; 4.66% (active) in the experiment on SK-OV-3 ovarian; 3.79% (active) with IGROV1 ovarian; -18.8% (active) with OVCAR-3 ovarian. The growth with HS 578T breast was 19.8%; in the experiment with NCI/ADR-RES ovarian it was 15.3%.
Turning to `NS(=O)(=O)Oc1ccc(NC(=O)C2CCCCCC2)cc1`, the growth was 106% with SK-MEL-2 melanoma; 85.1% in the experiment on EKVX NSCLC; 99.1% in the experiment with SN12C renal; 82.1% in the experiment with UO-31 renal; 105% with TK-10 renal; 97.3% in the experiment with ACHN renal. The growth with CAKI-1 renal was 87.4%; with A498 renal, 122%; in the experiment with CCRF-CEM leukemia it was 89.4%; with MOLT-4 leukemia it was 104%; in the experiment with SR leukemia, 98.5%; in the experiment on RPMI-8226 leukemia, 102%. For the same compound, the growth in the experiment on OVCAR-8 ovarian is 98.8%; in the experiment on OVCAR-5 ovarian, 98.4%; in the experiment on OVCAR-4 ovarian, 107%; in the experiment with SK-OV-3 ovarian it was 99%; with IGROV1 ovarian, 103%; in the experiment on OVCAR-3 ovarian, 102%. For the same compound, the growth was 108% in the experiment with HS 578T breast and 103% with NCI/ADR-RES ovarian.
For `NS(=O)(=O)Oc1ccc2c(ccn2C(=O)C23CC4CC(CC(C4)C2)C3)c1`, the growth with SK-MEL-2 melanoma was 116%; in the experiment on EKVX NSCLC, 109%; with SN12C renal, 97.8%; in the experiment on UO-31 renal it was 80.4%; in the experiment with TK-10 renal it was 106%; in the experiment with ACHN renal, 101%. Also, the growth in the experiment with CAKI-1 renal was 94.4%; with A498 renal it was 98.1%; in the experiment on CCRF-CEM leukemia, 99%; in the experiment on MOLT-4 leukemia, 101%; with SR leukemia it was 111%; in the experiment with RPMI-8226 leukemia, 110%. In addition, the growth in the experiment with OVCAR-8 ovarian was 105%; in the experiment with OVCAR-5 ovarian, 105%; in the experiment with OVCAR-4 ovarian, 104%; with SK-OV-3 ovarian, 121%; in the experiment on IGROV1 ovarian, 110%; in the experiment on OVCAR-3 ovarian, 117%. In addition, the growth in the experiment on HS 578T breast is 109%; with NCI/ADR-RES ovarian, 95.5%.
For the compound `CCC(=O)OC1CCC2C3CCC(=O)OC3C(C)(CCC(=O)O)CC12C` (stereo not given), the growth with SK-MEL-2 melanoma is 12.7%; in the experiment with EKVX NSCLC, 8.81% (active); in the experiment on SN12C renal, 55.5%; in the experiment with UO-31 renal it was 47.1%; with TK-10 renal it was 47%; in the experiment on ACHN renal, 43.9%. Further, the growth was -4.08% (active) in the experiment on CAKI-1 renal; -71.5% (active) in the experiment on A498 renal; -14.8% (active) in the experiment with CCRF-CEM leukemia; -0.59% (active) with MOLT-4 leukemia; -21.1% (active) in the experiment with SR leukemia; 6.49% (active) with RPMI-8226 leukemia. In addition, the growth was 61.4% in the experiment with OVCAR-8 ovarian; 59% with OVCAR-5 ovarian; 65.8% in the experiment with OVCAR-4 ovarian; 51.6% in the experiment on SK-OV-3 ovarian; 25.4% in the experiment with IGROV1 ovarian; 5.37% (active) in the experiment on OVCAR-3 ovarian. The growth in the experiment with HS 578T breast was -28.7% (active); in the experiment on NCI/ADR-RES ovarian, 15.8%.
Take `Cc1cc(Cl)ccc1Nc1nc(C(F)(F)F)ccc1C(=O)N/N=C/c1cccc(O)c1`: the growth was 16% in the experiment with SK-MEL-2 melanoma; 20.8% with EKVX NSCLC; 52.3% in the experiment with SN12C renal; 6.02% (active) in the experiment with UO-31 renal; 85.9% with TK-10 renal; 28.3% in the experiment on ACHN renal. The growth was 25.5% in the experiment with CAKI-1 renal; -41.5% (active) in the experiment on A498 renal; 4.04% (active) in the experiment on CCRF-CEM leukemia; 3.63% (active) with MOLT-4 leukemia; -13% (active) in the experiment on SR leukemia; 24.1% with RPMI-8226 leukemia. Also, the growth with OVCAR-8 ovarian is 62.6%; with OVCAR-5 ovarian, 51.1%; in the experiment on OVCAR-4 ovarian, 33.8%; with SK-OV-3 ovarian it was 38.8%; in the experiment on IGROV1 ovarian, 27.7%; with OVCAR-3 ovarian, 35.9%. For the same compound, the growth with HS 578T breast is -17.5% (active); in the experiment on NCI/ADR-RES ovarian, 26.6%.
For `Cc1cc(CCNC=O)c(C)c2c1sc1ccccc12`, the growth was 109% with SK-MEL-2 melanoma; 56.6% in the experiment on EKVX NSCLC; 79.7% with SN12C renal; 91.2% in the experiment with UO-31 renal; 94.4% with TK-10 renal; 99.8% with ACHN renal. For the same compound, the growth with CAKI-1 renal is 80.7%; in the experiment with A498 renal it was 72.8%; in the experiment with CCRF-CEM leukemia, 84%; in the experiment on MOLT-4 leukemia, 94.5%; in the experiment with SR leukemia, 89.4%; in the experiment with RPMI-8226 leukemia, 92.4%. The growth with OVCAR-8 ovarian was 97.9%; with OVCAR-5 ovarian, 82.4%; in the experiment with OVCAR-4 ovarian, 85%; in the experiment on SK-OV-3 ovarian, 104%; with IGROV1 ovarian, 122%; with OVCAR-3 ovarian, 111%. The growth in the experiment with HS 578T breast was 54%; with NCI/ADR-RES ovarian, 97.8%.
`C/C=C/C1=CN2C(=O)c3cc(OC4OC(C)C(NC)C(C)(O)C4O)c(C)c(O)c3N=C[C@@H]2C1` (stereo not given in full): the growth with SK-MEL-2 melanoma is 17.9%; in the experiment with EKVX NSCLC, -3.19% (active); with SN12C renal, 1.37% (active); in the experiment on UO-31 renal, -44.5% (active); in the experiment with TK-10 renal, 16.2%; in the experiment on ACHN renal, 3.15% (active). Also, the growth with CAKI-1 renal was 9.27% (active); in the experiment on A498 renal it was -83.1% (active); in the experiment on CCRF-CEM leukemia it was 1.22% (active); with MOLT-4 leukemia, 2.33% (active); in the experiment with SR leukemia it was 0.588% (active); in the experiment with RPMI-8226 leukemia it was 7.45% (active). Also, the growth is 9.18% (active) in the experiment on OVCAR-8 ovarian; -1.31% (active) in the experiment on OVCAR-5 ovarian; 6.69% (active) in the experiment with OVCAR-4 ovarian; 1.76% (active) in the experiment on SK-OV-3 ovarian; -22.7% (active) in the experiment on IGROV1 ovarian; -4.33% (active) in the experiment on OVCAR-3 ovarian. The growth with HS 578T breast was -11.6% (active); in the experiment with NCI/ADR-RES ovarian, -6.18% (active).
